Screening results as filed in PubChem.
IL1B secr inh = inflammasome signaling inhibition, IL-1 beta readout; THP-1 LPS/ATP IL-1B secretion, AlphaLISA, 16 h; active compounds read low; 4.7% of 360,000 active; activity change, % at 57.5 µM; in the data active = activity change below about -50%; inconclusive = mostly about -30% to -49%
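Secreted IL-1B measured by AlphaLISA bead assay after 16 h compound exposure of THP-1 cells; compounds (final up to 57.5 uM) added 1 h before LPS (250 ng/mL) and ATP (1.25 mM) stimulation; lower signal means less secretion.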
TDP1 cell CPT = growth inhibition of DT40 Tdp1-/-;hTDP1 cells with camptothecin (screen for TDP1 inhibitors) | chicken DT40 Tdp1-/-;hTDP1 cells + 20 nM CPT, ATP luminescence, 48 h | 12% of 420,000 active | Potency, µM (series often up to 46.2 µM), most hits filed as inhibitors; also: nearly all actives have a fitted effect of over 55% in size
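Cell growth measured by CellTiter-Glo luminescence after a minimum 48 h, 37 C compound exposure with 20 nM CPT in Tdp1-knockout DT40 cells stably expressing hTDP1, seeded 400/well; qHTS titration format.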
HT1080-NT tox = kills 2HG-producing HT-1080-NT fibrosarcoma cells; HT-1080-NT fibrosarcoma viability, CellTiter-Glo ATP luminescence, 48 h; Potency, µM (top dose mostly 46.1 µM), most hits filed as cytotoxic; 1.6% of 360,000 active;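 also: NT is the 2HG producing partner of a matched IDH1 knockdown line; nearly all actives have a fitted effect of over 55% in size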
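A 48-hour cytotoxicity screen used HT-1080-NT cells plated 2 hours before compound delivery. ATP-based CellTiter-Glo luminescence measured viability, normalized to DMSO and no-cell controls.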
HT1080 IDH1KD tx = HT-1080 IDH1 knockdown cell toxicity (counter line); 2% of 360,000 active; AID 686971; Potency, µM (top dose mostly 46.1 µM), most hits filed as cytotoxic; HT-1080 IDH1 knockdown viability, ATP luminescence, 48 h
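Luminescent ATP read-out (CellTiter-Glo, 10 min at room temperature) after 48 h compound exposure at 37 °C gave viability of IDH1-knockdown HT-1080 cells. Activity was normalised to DMSO and cell-free wells, then fitted as concentration-response curves.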
DT40 TDP1 no CPT = qHTS for Inhibitors of human tyrosyl-DNA phosphodiesterase 1 (TDP1): qHTS in cells in absence of CPT; DT40 Tdp1-/- hTDP1 cells, no CPT, ATP luminescence, 48 h; Potency, µM (series often up to 46.2 µM), hits mostly inhibitors; 15% of 420,000 active; AID 686978, 2013; also: nearly all actives have a fitted effect of over 55% in size
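DT40 Tdp1-/-;hTDP1 cells, no CPT (DMSO vehicle only), 400 cells/well; compounds pin-transferred; ≥48 hr, 37 °C; CellTiter-Glo 30 min RT dark, luminescence read.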
Numbers stand for hits; [ ] = dose if it differs, or a comment. An excerpt weighted towards active compounds, which were near 19% of everything screened. Unless noted, calls follow the shape of the dose curve; as a rule, active = well fitted curve in the direction sought with a large enough effect; inconclusive = small, poorly fitted or top-dose-only effect, or another doubt; inactive = no such curve, though single readings can be large; an effect the other way counts as inactive or inconclusive.

Screening CCOC(=O)c1cc(C)n(CC2CCC(C(=O)Nc3ccc(OCC)cc3)CC2)c1C (stereo unspecified) returned TDP1 cell CPT 16µM and DT40 TDP1 no CPT 21µM.
`COc1ccc(OC)c(NC(=O)c2cnc(N3CCCCC3)c3ccccc23)c1` gave TDP1 cell CPT 10µM and DT40 TDP1 no CPT 8.2µM.
NC(=NCCc1c[nH]c2ccccc12)NC(=O)c1ccc(Cl)cc1 was read as IL1B secr inh inactive, TDP1 cell CPT inconclusive, HT1080-NT tox inconclusive, HT1080 IDH1KD tx inconclusive and DT40 TDP1 no CPT inactive.
For C/C=C(\C)C(=O)NCCN1C2=NC[C@H](Cc3ccc(O)cc3)N2C[C@H]1Cc1ccc(O)cc1 the results were IL1B secr inh inactive, TDP1 cell CPT inactive, HT1080-NT tox inactive, HT1080 IDH1KD tx inactive and DT40 TDP1 no CPT inactive.
Screening Brc1cccc(OCCCNC2CCCC2)c1 returned IL1B secr inh inconclusive, TDP1 cell CPT inconclusive, HT1080-NT tox inactive, HT1080 IDH1KD tx inactive and DT40 TDP1 no CPT 21µM.
`CCC(=O)N1CCc2cc(S(=O)(=O)NCCC(=O)NC(C)c3ccccc3)ccc21` (stereo unspecified) gave TDP1 cell CPT inconclusive and DT40 TDP1 no CPT inactive.
For COc1cc(CC(=O)OCC(=O)Nc2ccc3c(c2)OCO3)cc(OC)c1OC the results were IL1B secr inh inactive, TDP1 cell CPT inactive, HT1080-NT tox inactive, HT1080 IDH1KD tx inactive and DT40 TDP1 no CPT inactive.
`CCN(CC(=O)Nc1ccc(NC(C)=O)cc1)C(=O)c1ccc(N(C)S(=O)(=O)c2ccc(C)cc2)cc1` gave IL1B secr inh inactive, TDP1 cell CPT 26µM, HT1080-NT tox inactive, HT1080 IDH1KD tx inactive and DT40 TDP1 no CPT inconclusive.
`Cc1ccsc1/C=C(\C#N)C(=O)Nc1c(C)n(C)n(-c2ccccc2)c1=O` gave IL1B secr inh inactive, TDP1 cell CPT inactive, HT1080-NT tox inactive, HT1080 IDH1KD tx inactive and DT40 TDP1 no CPT inactive.
For O=c1cc(-c2ccccc2)[nH]c2nc3ccccc3n12 the results were IL1B secr inh inactive, TDP1 cell CPT 9.2µM, HT1080-NT tox inconclusive, HT1080 IDH1KD tx inconclusive and DT40 TDP1 no CPT 9.2µM.
For CC(=O)Nc1nnc(Cc2c[nH]c3ccccc23)s1 the results were IL1B secr inh inactive, TDP1 cell CPT inactive, HT1080-NT tox inactive, HT1080 IDH1KD tx inactive and DT40 TDP1 no CPT inactive.
Screening Cc1oc(-c2cccc(Cl)c2)nc1CN1CCC(C(=O)N2CCN(c3ccccn3)CC2)CC1 returned IL1B secr inh inactive, TDP1 cell CPT 23µM, HT1080-NT tox inactive, HT1080 IDH1KD tx inactive and DT40 TDP1 no CPT 18µM.
COc1ccc(-c2cn3c(n2)sc2cc(C(=O)NCCC4=CCCCC4)ccc23)cc1 was read as TDP1 cell CPT inconclusive and DT40 TDP1 no CPT 13µM.
O=C1C2C(c3ccccc3)CC=CC2[C@H](c2ccc(C(F)(F)F)cc2)N1Cc1ccccc1 (stereo partly specified) was read as IL1B secr inh inactive, TDP1 cell CPT 18µM, HT1080-NT tox inconclusive, HT1080 IDH1KD tx inconclusive and DT40 TDP1 no CPT inconclusive.
CCCS(=O)(=O)N1CCCC(C(=O)N2CCC(Cc3ccccc3)CC2)C1 (stereo unspecified) was read as IL1B secr inh inactive, TDP1 cell CPT inconclusive, HT1080-NT tox inactive, HT1080 IDH1KD tx inactive and DT40 TDP1 no CPT 15µM.
CN(C)C(=O)C[C@@H]1C=C[C@@H](NC(=O)C2CCC2)[C@@H](CO)O1 was read as IL1B secr inh inactive, TDP1 cell CPT inactive, HT1080-NT tox inactive, HT1080 IDH1KD tx inactive and DT40 TDP1 no CPT inactive.
`COc1ccc2[nH]c(-c3ccc(C)cc3)cc(=O)c2c1` gave IL1B secr inh inactive, TDP1 cell CPT 13µM, HT1080-NT tox inconclusive, HT1080 IDH1KD tx 23µM and DT40 TDP1 no CPT 16µM.
For CCC1CCCCN1CCCNC(=O)c1ccc2c(c1)N(Cc1c(F)cccc1Cl)C(=O)CS2 (stereo unspecified) the results were IL1B secr inh inactive, TDP1 cell CPT inconclusive, HT1080-NT tox inactive, HT1080 IDH1KD tx inactive and DT40 TDP1 no CPT inconclusive.
`COC(=O)CSc1nc2sc3c(c2c(=O)n1-c1ccccc1)CCN(C)C3` gave IL1B secr inh inactive, TDP1 cell CPT inactive, HT1080-NT tox inactive, HT1080 IDH1KD tx inactive and DT40 TDP1 no CPT inconclusive.
Screening COc1ccc(C(CNC(=O)c2ccc(NS(=O)(=O)c3ccc(F)c(C)c3)cc2)N2CCCC2)cc1 (stereo unspecified) returned IL1B secr inh inactive, TDP1 cell CPT inactive, HT1080-NT tox inactive, HT1080 IDH1KD tx inactive and DT40 TDP1 no CPT inconclusive.
For COc1ccc(Br)cc1CNCC1CCCO1 (stereo unspecified) the results were IL1B secr inh inactive, TDP1 cell CPT inactive, HT1080-NT tox inactive, HT1080 IDH1KD tx inactive and DT40 TDP1 no CPT inactive.
Screening CCc1nc2ccc(C(=O)N(CC)CCN(C)C)cn2c1N(C)Cc1cccs1 returned IL1B secr inh inactive, TDP1 cell CPT inactive, HT1080-NT tox inactive, HT1080 IDH1KD tx inactive and DT40 TDP1 no CPT inactive.
Screening Cc1cc(C)n(-c2ccc(NC(=O)C3CCN(Cc4ccccn4)CC3)cc2)n1 returned IL1B secr inh inactive, TDP1 cell CPT inactive, HT1080-NT tox inactive, HT1080 IDH1KD tx inactive and DT40 TDP1 no CPT inactive.
N#Cc1cccnc1N1CCN(C(=O)c2cccs2)CC1 was read as IL1B secr inh inactive, TDP1 cell CPT inactive, HT1080-NT tox inactive, HT1080 IDH1KD tx inactive and DT40 TDP1 no CPT inactive.
Screening Cc1cccc(OCC(=O)Nc2ccc3c(c2)C(=O)NC3=O)c1 returned IL1B secr inh inactive, TDP1 cell CPT inactive, HT1080-NT tox inactive, HT1080 IDH1KD tx inactive and DT40 TDP1 no CPT inconclusive.
For O=C(NC1CCCC1)c1c[nH]c2ccc(S(=O)(=O)Nc3cccc(C(F)(F)F)c3)cc2c1=O the results were TDP1 cell CPT inconclusive and DT40 TDP1 no CPT 20.6µM.
For CC1(C(=O)NS(=O)(=O)C2CC2)CCCN(C(=O)c2ccc(C(F)(F)F)cc2)C1 (stereo unspecified) the results were IL1B secr inh inactive, TDP1 cell CPT 0.73µM, HT1080-NT tox inactive, HT1080 IDH1KD tx inactive and DT40 TDP1 no CPT 0.65µM.
COc1ccc(CNc2cccc3[nH]c(C(F)(F)F)nc23)cc1 was read as IL1B secr inh -70.9, TDP1 cell CPT inconclusive, HT1080-NT tox inconclusive, HT1080 IDH1KD tx inconclusive and DT40 TDP1 no CPT inconclusive.
For Cc1ccc(S(=O)(=O)CC(=O)Nc2nc(-c3ccccc3)cs2)cc1 the results were IL1B secr inh inactive, TDP1 cell CPT inactive, HT1080-NT tox inactive, HT1080 IDH1KD tx inactive and DT40 TDP1 no CPT 21µM.
`CC1(C)C(=O)Nc2ccccc2N1C(=O)CSc1nc(-c2ccccc2)cs1` gave IL1B secr inh inconclusive, TDP1 cell CPT inconclusive, HT1080-NT tox inactive, HT1080 IDH1KD tx inactive and DT40 TDP1 no CPT 15µM.
